TDP1 cell CPT: DT40-hTDP1 cell growth loss with CPT; Potency, µM (top dose mostly 46.2 µM), without a hit: at the top dose activity change, negative = growth inhibition, most hits filed as inhibitors; AID 686979; chicken DT40 Tdp1-/-;hTDP1 cells + 20 nM CPT, ATP luminescence, 48 h; hit rate 12% among 420,000; note: nearly all actives have a fitted effect of over 55% in size
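Chicken DT40 Tdp1-/- cells complemented with human TDP1, 400 cells/well, exposed to compounds plus 20 nM camptothecin for at least 48 h at 37 C; viability read as ATP content by CellTiter-Glo luminescence.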
PLK1 PBD inh: inhibitors of human PLK1 polo-box domain binding; P53350; Plk1 PBD binding of FITC phosphopeptide, fluorescence polarization; Potency, µM, for the others: max response, negative = inhibition, hits mostly inhibitors; hit rate 2.8% among 360,000; AID 720504; note: series mostly up to about 57 µM; nearly all actives have a fitted effect of over 65% in size
Target sequence (P53350 whole entry, looked up, the tested form may be a part): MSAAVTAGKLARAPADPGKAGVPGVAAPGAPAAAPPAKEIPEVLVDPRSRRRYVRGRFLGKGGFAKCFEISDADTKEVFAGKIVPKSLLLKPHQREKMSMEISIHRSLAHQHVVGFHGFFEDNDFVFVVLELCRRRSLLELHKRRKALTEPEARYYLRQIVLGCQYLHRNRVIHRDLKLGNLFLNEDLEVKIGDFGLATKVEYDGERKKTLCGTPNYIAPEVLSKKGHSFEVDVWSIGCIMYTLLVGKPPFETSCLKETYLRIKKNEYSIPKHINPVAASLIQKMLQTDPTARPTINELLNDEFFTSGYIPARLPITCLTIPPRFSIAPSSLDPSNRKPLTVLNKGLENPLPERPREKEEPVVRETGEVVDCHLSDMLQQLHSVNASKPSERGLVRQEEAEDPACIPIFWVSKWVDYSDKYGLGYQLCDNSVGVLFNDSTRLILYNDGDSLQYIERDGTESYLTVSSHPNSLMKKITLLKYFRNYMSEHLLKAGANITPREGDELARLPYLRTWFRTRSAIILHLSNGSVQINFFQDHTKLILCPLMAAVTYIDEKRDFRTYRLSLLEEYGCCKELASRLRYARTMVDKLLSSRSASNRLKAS
DT40 TDP1 no CPT: qHTS for Inhibitors of human tyrosyl-DNA phosphodiesterase 1 (TDP1): qHTS in cells in absence of CPT; DT40 Tdp1-/- hTDP1 cells, no CPT, ATP luminescence, 48 h; Potency, µM (doses to about 46.2 µM), for inactives: at the top dose activity change, negative = growth inhibition, usual class: inhibitors; hit rate 15% among 420,000; note: nearly all actives have a fitted effect of over 55% in size
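Cells were dispensed at 400 per well, compounds added by pin tool, plates incubated ≥48 hr at 37 °C, then CellTiter-Glo added for 30 min at room temperature before luminescence reading. Line: DT40 Tdp1-/- complemented with hTDP1; camptothecin omitted.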
TDP1 inh: blocks human tyrosyl-DNA phosphodiesterase 1. recombinant TDP1, AlphaScreen DNA substrate cleavage. Potency, µM (titrated, usually from 130 µM), for the others: top-dose activity change, negative = inhibition, usual class: inhibitors. hit rate 0.28% among 350,000. AID 485290; note: nearly all actives have a fitted effect of over 40% in size
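AlphaScreen read-out: signal falls as enzyme removes the 3' tyrosine-FITC from a 5'-biotinylated DNA oligo (15 nM, 5 min, RT). Enzyme was E. coli-made recombinant Tdp1 at 1 nM, exposed to compound for 15 min beforehand; beads 10 ug/ml, 10 min.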
GCN5L2 inh: blocks human GCN5L2 histone acetyltransferase | GCN5L2 HAT assay, ThioGlo1 CoA-SH fluorescence | Q92830 | AID 504327 | hit rate 0.21% among 390,000 | Potency, µM (doses to about 58.9 µM), without a hit: top-dose activity change, negative = inhibition, hits mostly inhibitors
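Free CoA generated was detected with ThioGlo1 (50uM) fluorescence at Ex340nm/Em540nm, read immediately and after 20 min at room temperature. Enzyme, 20 nM in HEPES pH 7.5 buffer, saw compounds 15 min before adding 75uM H3(1-25) peptide and 70uM acetyl-CoA.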
VDR inh: inhibitors of human vitamin D receptor; hit rate 0.93% among 400,000; Potency, µM, inactives show max response, negative = inhibition, usual class: inhibitors; VDR-SRC2-3 peptide fluorescence polarization, 2 h; P11473
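Measured by FP: displacement of SRC2-3 coactivator peptide from VDR by library compounds, following a two-hour ambient incubation.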
The depositor's hits bear a star; u = inconclusive; x = no result shown; ! = not confirmed by another sample; [ ] = dose if it differs, or a comment. An excerpt weighted towards active compounds, which were near 18% of everything screened. Calls come from the whole dose curve; as a rule, active = well fitted curve in the direction sought with a large enough effect; inconclusive = small, poorly fitted or top-dose-only effect, or another doubt; inactive = no such curve, though single readings can be large; an effect the other way counts as inactive or inconclusive. % is set by controls: 0 for no effect and ±100 for the full control effect; potency is the fitted concentration of half-maximal effect.

SMILES	TDP1 cell CPT	PLK1 PBD inh	DT40 TDP1 no CPT	TDP1 inh	GCN5L2 inh	VDR inh
Cc1c(Cl)cccc1NC(=O)CN1C(=O)C(C)N=C(c2ccccc2)c2ccccc21 (stereo not given)	-15.0%	x	23.1µM*	-2.3%	-1.2%	3.2%
COC(=O)C1=C(c2ccc(-c3ccccc3)c(F)c2)C[C@@H]2CC[C@H]1N2C(=O)NC1Cc2ccccc2C1	u	-10.3%	u	0.3%	-4.6%	3.2%
O=C(Nc1ccc(Br)cc1)c1nn(C23CC4CC(CC(C4)C2)C3)cc1Br	u	-9.4%	14.6µM*	0.0%	-3.0%	-7.8%
CC1CCCCN1CC(O)c1c[nH]c2ccccc12 (stereo not given)	9.5%	1.6%	0.4%	x	1.1%	1.4%
CN(C)C(=O)O/N=C(\N)COc1ccc(C(C)(C)C)cc1	20.6µM*	2.1%	u	2.6%	3.0%	2.3%
Cc1cc(N2CCCCC2)nc2ccc(NC(=O)/C=C/c3ccc(OC(C)C)cc3)cc12	9.2µM*	x	7.31µM*	11.8%	-6.1%	-9.3%
Cc1nn(Cc2ccccc2)c(Cl)c1C(=O)Nc1ccc(OC(F)(F)F)cc1	u	2.9%	u	5.4%	4.3%	-22.9%
O=P(O)(O)C#Cc1ccccc1	x	x	x	4.8%	0.7%	x
CCOc1ccccc1NC(=O)c1ccccc1N(C)S(=O)(=O)c1ccc(C)cc1	u	2.8%	u	x	x	4.2%
CN1CCN(c2ccc(F)cc2N)CC1	10.7%	-3.0%	1.2%	-1.3%	-1.3%	6.7%
NC(=O)C(c1ccccc1)(c1ccccc1)[C@@H]1CCN(CCc2ccc3c(c2)CCO3)C1	u	x	18.8µM*	x	-4.6%	1.9%
CC(=O)O[C@H]1CC[C@@]2(C)C(=CC[C@H]3[C@@H]4CC[C@H](C(C)=O)[C@@]4(C)CC[C@@H]32)C1	u	-16.3%	16.4µM*!	x	x	-24.5%
O=C1NCN(c2ccccc2)C12CCN(C(CCc1ccccc1)c1nnnn1-c1ccc3c(c1)OCCO3)CC2 (stereo not given)	u	-2.0%	-112.7%	x	x	x
COc1ccc(C2CC(=O)Nc3cc4c(cc32)OCO4)c(OC)c1 (stereo not given)	u	x	14.6µM*	2.5%	-1.6%	-4.7%
O=Cc1ccccc1	3.9%	x	16.4%	13.8%	x	x
COc1ccc(S(=O)(=O)NC(CC(=O)N2CCC3(CC2)OCCO3)C(C)C)cc1 (stereo not given)	-4.9%	-5.3%	5.4%	5.0%	-3.5%	-2.9%
Cc1cc(N(CCCl)CCCl)ccc1C=NNC(=O)Cc1cc(=O)oc2cc(O)ccc12	11.6µM*	-2.5%	u	x	x	-11.2%
COc1cccc(OP(=O)(Nc2ccccc2)Oc2cccc(OC)c2)c1	u	-5.1%	-24.1%	x	-16.4%	-12.2%
N#CC(c1cccnc1)N1CCOCC1 (stereo not given)	-3.5%	-2.8%	10.7%	x	11.9%	13.6%
CC1CCCCN1Cc1c[nH]c2ccccc12 (stereo not given)	4.11µM*	-3.9%	7.31µM*	-1.2%	-1.7%	-15.7%
Clc1cccc(Cl)c1	x	x	x	11.6%	x	x
CCCCCCCCCCCCCCC[C@@H](O)[C@@H](N)COP(=O)(O)O	x	x	x	6.2%	x	-4.1%
CN1C[C@H](CO)C=C2c3cccc4[nH]cc(c34)C[C@@H]21	x	x	x	6.5%[56.1 µM]	-12.1%[21.4 µM]	-5.4%
O=C(c1cn(Cc2ccccc2F)c2ncccc12)C(F)(F)F	-1.6%	3.5%	-24.5%	x	13.5%	-15.6%
OCC1CCCN2CCCCC12 (stereo not given)	5.7%	x	-5.9%	6.1%	14.6%	12.2%
SMILES	TDP1 cell CPT	PLK1 PBD inh	DT40 TDP1 no CPT	TDP1 inh	GCN5L2 inh	VDR inh
COc1ccccc1CN1CCCC(C(=O)c2ccccc2OC)C1 (stereo not given)	8.2µM*	-2.9%	u	1.9%	-4.8%	12.2%
O=C1CN(C(=O)COC(=O)Cc2ccccc2)c2ccccc2N1	u	29.9µM*	u	0.0%	-2.2%	-17.9%
COC(=O)C1=C(c2ccc(OCc3ccccc3)cc2)C[C@@H]2CC[C@H]1N2C(=O)NCc1ccc2c(c1)OCO2	5.8µM*	-10.2%	4.11µM*	x	x	x
O=C(CN1CCN(S(=O)(=O)c2cc(Br)ccc2Br)CC1)NCc1ccccc1Cl	u	-2.9%	u	x	x	7.8%
O=C(Cn1c(=O)oc2cc(S(=O)(=O)N3CCCC3)ccc21)Nc1cccc(C(F)(F)F)c1	13µM*	-7.7%	14.6µM*	4.9%	u	1.5%
C[C@@H]1O[C@@H](O[C@H]2C[C@@H](O)[C@]3(CO)[C@H]4[C@H](O)C[C@]5(C)[C@@H]([C@@H]6COC(=O)C6)CC[C@]5(O)[C@@H]4CC[C@]3(O)C2)[C@H](O)[C@H](O)[C@H]1O	x	x	x	-9.9%[56.1 µM]	x	x
COc1cccc(OC)c1CN1CCCC(C(=O)c2cccc(Cl)c2)C1 (stereo not given)	18.4µM*	-2.0%	u	x	-3.0%	-22.0%
O=C(Nc1ccccc1)N1CCC2(CC1)OCCO2	-3.3%	-14.3%	2.1%	-4.9%	-0.7%	-4.7%
ClC(Cl)Br	x	x	x	2.0%	x	x
CCn1ccnc1CN1CCCC(C(=O)c2ccc(OC)cc2OC)C1 (stereo not given)	u	-5.5%	u	1.2%	23.8%	12.3%
Cn1cc(/C=C2\C(=O)NC(=O)N(c3ccccc3)C2=O)c2ccccc21	-27.6%	-12.9%	-11.0%	x	4.2%	26.8%
Nc1ccc(N)cc1	-22.5%	x	-17.3%	16.7%	10.5%	u
CN(C)Cc1c[nH]c2ccccc12	11.6µM*	-11.9%	13µM*!	3.7%	-16.3%	-1.4%
Cc1cccc(N(C)C(=S)Oc2ccc3c(c2)CCC3)c1	10.9%	x	u	x	x	x
CCOc1ccccc1CN1CCCC(C(=O)c2cc(F)ccc2F)C1 (stereo not given)	-45.0%	-18.3%	u	x	-14.2%	-4.9%
Cc1cccc(OCC(O)CN2CC2)c1 (stereo not given)	3.66µM*	-8.3%	6.51µM*	x	x	x
O=C(NC(O)C(Cl)(Cl)Cl)NC(O)C(Cl)(Cl)Cl (stereo not given)	7.4%	x	-16.8%	2.2%	-0.1%	2.0%

Screening data: PubChem, National Center for Advancing Translational Sciences (NCATS)
